Most compounds without a hit are left out; they make up all but 11% or so of the library.
FLuc inh – blocks purified firefly luciferase enzyme activity; Potency, µM (titrated, usually from 115 µM), actives largely listed as inhibitors; purified P. pyralis luciferase, luminescence, biochemical; 76,000 tested, 2.5% active; note: nearly all actives have a fitted effect of over 65% in size
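Inhibitors were tested against purified firefly luciferase in a biochemical, low-substrate format (both substrates at 10uM) and luminescence measured with a CCD imager.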
HEK cytotox – kills HEK 293 cells. HEK 293 viability, ATP luminescence (CellTiter-Glo), 48-72 h. Potency, µM (highest dose often 115 µM), without a hit: top-dose activity change, negative = cytotoxicity, hits mostly inhibitors. AID 1345083. 94,000 tested, 6.6% active; note: nearly all actives have a fitted effect of over 60% in size
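HEK 293 cells seeded at 250 cells/well were exposed to compound for 48 or 72 hr at 37 degree Celsius. Viability taken as ATP content by CellTiter-Glo luminescence.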
NPR1 antag – antagonists of human natriuretic peptide receptor Npr1; HEK293 hNpr1 GloSensor cGMP, ANP-stimulated luminescence; Potency, µM (highest dose often 46.3 µM), inactives show top-dose activity change, negative = inhibition, actives largely listed as inhibitors; 76,000 tested, 1.6% active; P16066; calls by dose curve; note: nearly all actives have a fitted effect of over 60% in size
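HEK293 cells stably expressing human Npr1 and cGMP GloSensor pGS-40F, loaded 2 h with 2% GloSensor reagent, given compound 30 min at room temperature. Luminescence read before and 20 min after 0.1 nM hNppA.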
3T3 cytotox – NIH 3T3 cell cytotoxicity; Potency, µM (titrated, usually from 96.7 µM), for the others: top-dose activity change, negative = cytotoxicity, usual class: inhibitors; NIH 3T3 viability, CellTiter-Glo ATP luminescence, 48-72 h; 94,000 tested, 4.3% active; note: nearly all actives have a fitted effect of over 55% in size
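Cytotoxicity is measured as loss of cellular ATP: NIH 3T3 cells (400/well) are exposed to compound for 48 or 72 hr at 37 °C, then CellTiter-Glo luminescence is imaged after 10 min at room temperature.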
Active calls of the source: *; i = inactive; ? = inconclusive; nt = no result shown; [ ] = dose if it differs, or a comment. Unless noted, calls come from the whole dose curve; as a rule, active = well fitted curve in the direction sought with a large enough effect; inconclusive = small, poorly fitted or top-dose-only effect, or another doubt; inactive = no such curve, though single readings can be large; an effect the other way counts as inactive or inconclusive. % is set by controls: 0 for no effect and ±100 for the full control effect; potency is the fitted concentration of half-maximal effect.

SMILES	FLuc inh	HEK cytotox	NPR1 antag	3T3 cytotox
COC(=O)CNC(=O)C1CCN(c2nccc(Nc3ccccc3OC)n2)CC1	nt	-19.2%	nt	-24.3%
COc1cccc(Nc2ccnc(-c3nnc(C)n3C3CCCCC3)c2)c1	i	70.8µM*	-25.1%[70.6 µM]	89.1µM*
COc1ccccc1-n1c(=O)c(C(=O)NCC2CC2)nc2cccnc21	nt	-1.1%	nt	-21.8%
O=c1cc(-c2ccccn2)oc2c(Nc3cccnc3)nccc12	i	?	3.8%[70.6 µM]	11.2µM*
OCc1ccc(-c2cc(-c3ccncc3)c3cncn3c2)cc1	i	?	1.9%[70.6 µM]	39.8µM*
COc1ccccc1Nc1ncc2c(n1)CN(C(=O)c1ccc(Cl)cc1)CCN2	i	?	-29.8%[70.6 µM]	?
COc1ccc(C(=O)N2CCC(Cc3nc(-c4ccccc4)n[nH]3)CC2)cc1OC	?	-21.5%	1.8%	-2.0%
CC(C)C[C@@H]1N[C@H](C(=O)NC2CCC2)Cc2cn(Cc3ccccn3)c3cccc1c23	i	28.2µM*	-24.4%[70.6 µM]	35.5µM*
COc1ccc(OC)c(NC(=O)C2CCc3ncc(-c4ccsc4)n3C2)c1 (centres undefined)	i	?	-1.0%	-19.4%
CC1=C[C@@H](CN2CCN(CCO)CC2)[C@H](C(C)C)C[C@H]1Cc1nnc(-c2ccc([N+](=O)[O-])cc2)o1	i	?	-2.9%	?
CC(C)(C)NC(=O)C[C@@H]1CCNC[C@@H]1Cc1cc(COc2ccccc2)on1	i	?	5.3%[70.6 µM]	-17.4%[174 µM]
O=C(c1ccccc1F)N1CCCC(C(=O)N2CCCC(c3nc4ccncc4[nH]3)C2)C1 (centres undefined)	nt	-21.5%	nt	-35.7%
O=C(NCc1cccnc1)c1nc(-c2ccc(Cl)nc2)c2ccccn12	nt	79.4µM*	nt	?
O=C(NCc1cccnc1)c1nc(-c2ccc(Cl)cc2)c2ccccn12	i	?	0.1%	-22.7%
Cc1noc(C)c1-c1cc2c(c(-c3cccc(OC(C)C)c3)c1)C(=O)N(C)C2	i	?	1.78µM*	?
COc1cccc(CC(=O)Nc2cccc(-c3nnc4n3CCCC4)c2)c1	i	?	-0.9%	?
COCc1ccc2c(c1)c(OC(C)(C)C(=O)Nc1ccccn1)nn2CCC(C)C	i	89.1µM*	-21.3%[70.6 µM]	44.7µM*
O=C(NC1CC1)c1ccccc1OC1CN(Cc2ccc(C(F)(F)F)cc2)C1	i	89.1µM*	2.8%	?
Cc1nn(-c2ccccc2)c2c1C(C)N(C1CCCN([S+](=O)([O-])c3ccccc3)C1)C2=O (centres undefined)	nt	?	nt	-25.0%
c1ccc(CCCN2CC[C@H](c3nc4ccccc4[nH]3)C2)cc1	?	?	-20.7%[70.6 µM]	?
Cc1csc(NC(=O)[C@@H]2CCC[C@@H](NCC3CC3)CN(C)C(=O)C2)n1	i	0.5%[172 µM]	-10.6%[70.6 µM]	-18.2%[174 µM]
CCCc1ccc(S(=O)(=O)N2CCC3(CC2)[C@H](C(=O)OCC)[C@@H](OC)C(=O)N3C)cc1	nt	?	nt	-24.1%
Fc1ccc(OCCc2noc(C3CCCNC3)n2)cc1 (centres undefined)	i	-19.2%	1.3%	-8.2%
CN1CCCC2(C1)CN(Cc1cccnc1)c1ccc(C(=O)NCC3CCCCC3)cc12 (centres undefined)	i	89.1µM*	1.5%[70.6 µM]	35.5µM*
O=C(c1ccc(Cl)cc1)N1CCCC(C(=O)N2CCC(c3nc4ncccc4[nH]3)C2)C1 (centres undefined)	nt	-2.8%	nt	-1.8%
O=C(NCc1cc2n(n1)CCNC2)c1cc2c(s1)CCCCC2	31.6µM*	-1.6%	2.6%	i
CC1(C(=O)N2CCN(c3ccccn3)CC2)CCc2cnc(NCc3ccccc3)nc21 (centres undefined)	i	100µM*	-8.4%[70.6 µM]	?
CC(=O)Nc1ccc(-c2ccc(=O)n3c2[C@@H]2C[C@@H](CN(C(=O)Nc4cccc(C#N)c4)C2)C3)cc1	i	31.6µM*	4.4%	2.6%
CCN(C)C(=O)CCc1c(C)nn(-c2ccccc2)c1Oc1ccccc1F	i	39.8µM*	-17.2%	?
